Screening data deposited in PubChem BioAssay by Broad Institute.
Only some compounds are listed: those with a hit (about 3.2% of all), similar ones and a draw of the others.
DENV2 CPE rescue: inhibitors of DENV2 cytopathic effect, primary screen, cell-based, plate reader, single concentration; DENV2-infected cells, cytopathic effect rescue; CPE inhibition, % at 9.99 µM; hit rate 1.7% among 350,000; in the data active = CPE inhibition above about 20%, passing the limit was not always enough; inconclusive = no clear call, values can overlap the other calls; tested in BHK-21 cells
Ecoli rRNA inh: reduced GFP signal of wild-type E. coli, primary screen, bacterial rRNA inhibitor project, GFP/RFP fluorescence, OD600, single point. GFP signal change (wild-type ribosome), % (concentration not given with the values). hit rate 1.6% among 350,000. E. coli WT GFP vs humanized-ribosome RFP mutants, 24 h; stronger effect = lower value; DMSO median 0, no signal -100;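 active = significant combined selectivity score with lowered wild-type GFP, culture density cut under 30%, mutant RFP and density less affected; inactive = any of these conditions unmet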
ERAP1 inh: human ERAP1 aminopeptidase inhibitors, primary screen, biochemical, single point, plate reader; hit rate 0.15% among 340,000; AID 652197, 2013; Endoplasmic reticulum aminopeptidase 1 (Homo sapiens), Q9NZ08; inhibition, % at 10.7 µM; recombinant ERAP1, Leu-AMC fluorescence, 60 min;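 active = mean replicate inhibition of at least 30%, or all replicates individually reaching that 30% level; inactive = mean below 30% and not every replicate reaching it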
Target sequence (Q9NZ08 whole entry, looked up): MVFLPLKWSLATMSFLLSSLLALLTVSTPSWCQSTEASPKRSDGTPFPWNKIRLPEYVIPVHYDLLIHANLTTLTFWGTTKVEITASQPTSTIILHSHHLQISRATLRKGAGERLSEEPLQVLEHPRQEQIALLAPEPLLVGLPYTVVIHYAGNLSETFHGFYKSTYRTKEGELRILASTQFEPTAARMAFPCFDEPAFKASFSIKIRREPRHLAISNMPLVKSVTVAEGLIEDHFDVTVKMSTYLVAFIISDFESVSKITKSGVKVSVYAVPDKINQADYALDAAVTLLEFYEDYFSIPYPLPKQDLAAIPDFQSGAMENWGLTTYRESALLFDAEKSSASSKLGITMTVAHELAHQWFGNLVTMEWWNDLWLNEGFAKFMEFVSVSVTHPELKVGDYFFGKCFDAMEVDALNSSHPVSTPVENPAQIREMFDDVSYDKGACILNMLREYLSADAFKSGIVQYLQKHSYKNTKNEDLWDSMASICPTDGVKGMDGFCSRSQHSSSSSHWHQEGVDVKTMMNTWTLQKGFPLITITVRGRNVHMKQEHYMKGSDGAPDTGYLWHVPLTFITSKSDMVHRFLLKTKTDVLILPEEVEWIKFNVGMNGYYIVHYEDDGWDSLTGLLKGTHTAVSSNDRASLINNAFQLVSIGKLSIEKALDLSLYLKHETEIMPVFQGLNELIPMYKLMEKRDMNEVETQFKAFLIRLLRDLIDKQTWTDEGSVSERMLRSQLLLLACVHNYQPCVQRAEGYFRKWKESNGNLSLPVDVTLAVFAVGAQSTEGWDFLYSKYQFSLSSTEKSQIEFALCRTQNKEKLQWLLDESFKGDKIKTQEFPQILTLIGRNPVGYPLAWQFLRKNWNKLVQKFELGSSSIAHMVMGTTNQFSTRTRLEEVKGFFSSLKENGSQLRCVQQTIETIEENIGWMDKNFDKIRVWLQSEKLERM
PGC1a acetyl inh: inhibitors of PGC1a acetylation signal, primary screen, cell-based, U2OS, AlphaScreen, inhibitor mode. hit rate 0.17% among 350,000. AlphaScreen anti-acetyl-lysine; with virally co-expressed GCN5 acetyltransferase. inhibition, % at 15.6 µM. AID 651687, 2012;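 active = every replicate shows inhibition of at least 40%; inconclusive = mean inhibition at least 40% but some replicate below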
CaV13 ICDI inh: Primary screen for inhibitors of IQ motif and Ca2+-dependent inactivation inhibitor domain binding in CACNA1D, Förster resonance energy transfer in living cells, …; AID 743397; inhibition, % at 12.3 µM; hit rate 0.098% among 340,000; HEK cells, CFP/YFP FRET ICDI-IQ, plate reader, 10 min; percent FRET-ratio fall versus neutral wells;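 active = mean replicate inhibition of at least 30% and at least 1% of replicates passing that level; inconclusive = only one of the two criteria is met; inactive = neither criterion is met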
GSIS activator: GLuc luminescence reporter in INS-1E cells, primary screen for activators of glucose-dependent secretion of insulin. hit rate 0.61% among 370,000. INS-1E GLuc reporter insulin secretion, 2-3 h. activation, % at 16.6 µM. AID 743287, 2014;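 active = lowest replicate activation of at least 40%, so every replicate reaches that level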
Each line names hits and unclear results; the compound was inactive in the other large screens; ! = repeats disagree.

O=C(NC[C@@H]1[C@@H](c2ccccc2)[C@@H](CO)N1CC1CCCC1)c1cccnc1	DENV2 CPE rescue 38.5 (no result: ERAP1 inh, CaV13 ICDI inh)
CCOc1ccccc1CNC(c1ccccc1)c1ccccc1	GSIS activator 88 (no result: PGC1a acetyl inh)
COc1ccc2c3c(n(C)c2c1)[C@H](CO)N(C(=O)CC1CC1)CC31CN(C(=O)CC2CC2)C1	none (no result: PGC1a acetyl inh, CaV13 ICDI inh)
CCOc1ncccc1C(=O)Nc1ccc(S(=O)(=O)Nc2nccs2)cc1	GSIS activator 86
O=C(NCC[C@H]1CC[C@@H](NC(=O)c2ccccc2F)[C@@H](CO)O1)c1ccc2c(c1)OCO2	none (no result: CaV13 ICDI inh)
C[C@H](CO)N1C[C@H](C)[C@H](CN(C)S(C)(=O)=O)OCCCC[C@H](C)Oc2ccc(NC(=O)CCC(F)(F)F)cc2C1=O	none (no result: CaV13 ICDI inh)
C[C@H]1CCCCO[C@H](CN(C)C(=O)Nc2ccc(F)cc2)[C@@H](C)CN([C@@H](C)CO)C(=O)c2cc(NS(=O)(=O)c3ccc(F)cc3)ccc2O1	DENV2 CPE rescue 27.1 (no result: ERAP1 inh, CaV13 ICDI inh)
COc1cc(CN2C[C@@H]3N[C@H](C2)C3c2ccc(/C=C/c3ccccc3)cc2)cc(OC)c1 (stereo not given in full)	GSIS activator 83.7! (no result: ERAP1 inh, CaV13 ICDI inh)
COc1cc(C)nc(N2CCC(C(=O)NCC3CCCO3)CC2)n1 (stereo not given)	DENV2 CPE rescue 44
COc1cc(O)c(C(CC(=O)N2CCCC(C)C2)c2cc(OC)c(OC)c(OC)c2)c(OC)c1 (stereo not given)	DENV2 CPE rescue 62 (no result: PGC1a acetyl inh)
O=C(/C=C/c1ccccc1)CC(O)(c1ccccc1)C(F)(F)C(F)F (stereo not given)	Ecoli rRNA inh -32, PGC1a acetyl inh inconclusive
CN(C)CCCNC(=O)[C@H]1[C@H](CO)[C@H]2Cn3c(cccc3=O)[C@H]2N1C(=O)Nc1ccccc1	none (no result: CaV13 ICDI inh)
O=C(Nc1ccccc1)N1C[C@@H]2[C@H](c3ccccc31)[C@@H](CO)N2C(=O)Cc1ccccn1	Ecoli rRNA inh -37 (no result: CaV13 ICDI inh)
Cc1ccc(NC(=O)c2ccc(S(=O)(=O)N3CC(C)CC(C)C3)cc2)cc1S(=O)(=O)N1CCOCC1 (stereo not given)	DENV2 CPE rescue 45.6 (no result: PGC1a acetyl inh)
CCCCOC(=O)C1CN(c2ccccc2)N=C1C(=O)OCC (stereo not given)	none (no result: DENV2 CPE rescue, Ecoli rRNA inh, ERAP1 inh, PGC1a acetyl inh)
C[C@H]1CN([C@@H](C)CO)C(=O)Cc2cc(NC(=O)CCN3CCOCC3)ccc2O[C@@H]1CN(C)C	none (no result: CaV13 ICDI inh)
COc1cccc(S(=O)(=O)N2C[C@@H]3N[C@H](C2)C3c2ccc(/C=C/c3ccccc3)cc2)c1 (stereo not given in full)	none (no result: CaV13 ICDI inh)
CCOC(=O)C1CN(S(=O)(=O)c2ccc(Cl)cc2)c2cc(S(=O)(=O)CC)ccc2O1 (stereo not given)	none
Cc1noc(C)c1S(=O)(=O)Nc1ccc2c(c1)C(=O)N([C@@H](C)CO)C[C@@H](C)[C@H](CN(C)Cc1ccc(Oc3ccccc3)cc1)O2	none (no result: CaV13 ICDI inh)
O=C(O)c1[nH]c2ccc(Br)cc2c1CCN1C(=O)c2cccc([N+](=O)[O-])c2C1=O	Ecoli rRNA inh -28.2 (no result: ERAP1 inh)
CC(C)C(=O)N1CCN(c2ccccc2NC(=O)COc2ccccc2)CC1	Ecoli rRNA inh -27
COc1ccc2c3c(n(C)c2c1)[C@@H](CO)N(Cc1ccccc1F)CC31CCN(C(=O)C2CCC2)CC1	none (no result: ERAP1 inh, CaV13 ICDI inh)
CCCOc1ccc(C(=O)Nc2ccc(S(=O)(=O)N3C[C@@H]4C[C@@H](C3)c3cccc(=O)n3C4)cc2)cc1	DENV2 CPE rescue 31.3 (no result: CaV13 ICDI inh)
O=c1oc(-c2ccccc2NS(=O)(=O)c2ccc(F)cc2)nc2ccccc12	Ecoli rRNA inh -32
COc1ccc(/C=C2\CCC/C(=C\C=N\N(C)C)C2=O)cc1	Ecoli rRNA inh -19.6
COc1cc(/C=C/C(=O)OCC(=O)N2CCCc3ccccc32)ccc1O	none (no result: Ecoli rRNA inh)
Cc1ccc2nc(-c3ccc(N)cc3)sc2c1	Ecoli rRNA inh -44
COc1ccccc1C(=O)NCCC(=O)N1CCN(C(C)=O)CC1	DENV2 CPE rescue 50
CC(C)NC(=O)N1CCCCN2[C@H](C1)[C@H](c1ccc(C#CC3CC3)cc1)[C@@H]2CO	none (no result: CaV13 ICDI inh)
COc1ccc(NC(=O)N2CC[C@@H]3[C@@H](CO)N(C)c4ccc(Br)cc4[C@@H]32)cc1	DENV2 CPE rescue 54.4 (no result: CaV13 ICDI inh)
Clc1cccc(Cl)c1OCCCCN1CCCCC1	none
CO[C@@H]1CN(C)C(=O)c2ccc(NC(=O)C3CCOCC3)cc2OC[C@H](C)N(C(=O)c2ccccc2)C[C@H]1C	DENV2 CPE rescue inconclusive (no result: ERAP1 inh, CaV13 ICDI inh)
COC(=O)C[C@H]1C[C@H]2c3cc(NC(=O)C4CCOCC4)ccc3O[C@H]2[C@H](CO)O1	DENV2 CPE rescue 45.5
COc1cc(O)c(C(C)=O)c2c1C=CC(C)(C)O2	DENV2 CPE rescue 27 (no result: CaV13 ICDI inh)
CC(C)NC(=O)Nc1cccc2c1O[C@H](CN(C)C(=O)NC(C)C)[C@H](C)CN([C@@H](C)CO)C2=O	none (no result: CaV13 ICDI inh)
CO[C@@H]1CN(C)C(=O)c2ccc(NC(=O)C3CC3)cc2OC[C@H](C)N(Cc2nccs2)C[C@H]1C	none (no result: PGC1a acetyl inh, CaV13 ICDI inh)
Cc1cc(C)c2c3c(c(-c4ccccc4)n2n1)c(=O)n(C)c(=O)n3C	none (no result: ERAP1 inh)
Cc1ccc(NC(=O)c2cc(C(=O)Nc3ccc(C)cc3)n(C)n2)cc1	DENV2 CPE rescue 41.6 (no result: PGC1a acetyl inh)
C[C@@H]1CN([C@H](C)CO)C(=O)c2cc(C#CC3(O)CCCC3)cnc2O[C@H]1CN(C)C(=O)CC1CC1	none (no result: CaV13 ICDI inh)
Cc1cccc(C)c1NC(=O)C1c2ccccc2OCC(=O)N1CCCN1CCOCC1 (stereo not given)	GSIS activator 47 (no result: PGC1a acetyl inh)
CO[C@H]1CN(C)C(=O)c2cc(C#N)ccc2OC[C@H]2O[C@H](CC[C@H]2OC)CCN(C)C(=O)[C@H]1C	none (no result: CaV13 ICDI inh)
O=C(NCC1CC1)[C@H]1[C@H](CO)[C@H]2Cn3c(ccc(-c4ccccc4)c3=O)[C@@H]1N2C(=O)C1CC1	none (no result: DENV2 CPE rescue, PGC1a acetyl inh, CaV13 ICDI inh)
Cc1ccccc1-c1ccc([C@@H]2[C@H]3CN(C(=O)Cc4ccccn4)CC(=O)N3[C@H]2CO)cc1	none (no result: CaV13 ICDI inh)
CCc1nnc(NC(=O)C(c2ccccc2)c2ccccc2)s1	GSIS activator 103.2 (no result: PGC1a acetyl inh)
